Data from PubChem BioAssay (Tox21).
Results filed as inconclusive are left out. Where a call stands in place of a potency, no number is given. Unmarked numbers belong to inactive results. Activity calls are given as the source filed them. Calls follow the shape of the dose curve; as a rule, active = well fitted activation curve with a large enough effect in the repeat runs; inconclusive = weak or mixed curves; inactive = flat fitted curve, though single readings scatter.

Test: A CellTox Green Cytotoxicity Assay to monitor cytotoxicity in HEK293 cells - 24 hour (AID 1224875); also: nearly all actives have a fitted effect of over 45% in size
Details: CellTox Green fluorescence; series mostly up to 76.8 µM
Excerpt: National Center for Advancing Translational Sciences [NCATS]
NIH Chemical Genomics Center [NCGC]
U.S. Environmental Protection Agency [EPA]
National Institutes of Environmental Health Sciences [NIEHS]
National Toxicology Program [NTP]
Cell-based models are critical for drug discovery. Determining the natural cytotoxic effects resulting from test compounds is an essential research activity. A CellTox Green Cytotoxicity Assay to monitor cytotoxicity in real time of continues cell culture during 40 hours of the compound treatment was used to screen Tox21 10K library compounds in Hek293 cells. CellTox Green Cytotoxicity Assay is a nonlytic, homogeneous, biofluorescent method to measure cytotoxicity in cell culture after experimental manipulation. The assay system uses a proprietary asymmetric cyanine dye that is excluded from viable cells but preferentially stains the dead cell's DNA. […] Viable cells produce no appreciable increases in fluorescence. Therefore, the fluorescence signal produced by the binding interaction with dead cell DNA is proportional to cytotoxicity.
The mixture of Hek293 cell suspension and reagents were dispensed at 600cells/6 ul/well in 1536-well tissue culture treated black solid bottom plates using a Multidrop dispenser. After the assay plates were incubated at a 37 C/5% CO2 incubator for 5 hours, 23 nL of compounds dissolved in DMSO, positive and negative controls was transferred to the assay plate by a pintool work station. The plates were incubated at 37 C for 40 hours. The fluorescence intensity were measured at 0h, 8h, 16h, 24h, 32h and 40h time points using ViewLux plate reader during compound treatment.
Potency is read from the fitted curve at half-maximal effect.

Question: Which Potency does the source give for `COc1ccc(-n2nc(CCC(=O)N(C)O)cc2-c2ccc(Cl)cc2)cc1` here?
Answer: The Potency was “inactive”.

Question: For `CC(C)N=C(N)/N=C(\N)Nc1ccc(Cl)cc1`, which Potency is on record?
Answer: The Potency was “inactive”.

Question: With `Clc1nc2ccccc2s1` as the compound, how does the Potency read?
Answer: The Potency was “inactive”.

Question: With `Clc1ccc(C(c2ccccc2Cl)C(Cl)Cl)cc1` (stereo not given) as the compound, how does the Potency read?
Answer: Its Potency is “inactive”.

Question: For `CCCCOC(=O)C(C)CC` (stereo not given), which Potency is on record?
Answer: Its Potency is “inactive”.

Question: For `CCCC(C)CCC(C)=O` (stereo not given), which Potency is on record?
Answer: The Potency was “inactive”.

Question: For `COc1cccc(O)c1`, which Potency is on record?
Answer: Its Potency is “inactive”.

Question: With `CCOC(=O)[C@@](C)(N)Cc1ccc(O)c(O)c1` as the compound, how does the Potency read?
Answer: Its Potency is “inactive”.

Question: Which Potency does the source give for `CCOC(=O)CN` here?
Answer: Its Potency is “inactive”.

Question: Which Potency does the source give for `C[C@H]1O[C@@H](O[C@H]2[C@@H](O)C[C@H](O[C@H]3[C@@H](O)C[C@H](O[C@H]4CC[C@@]5(C)[C@H](CC[C@@H]6[C@@H]5C[C@@H](O)[C@]5(C)[C@@H](C7=CC(=O)OC7)CC[C@]65O)C4)O[C@@H]3C)O[C@@H]2C)C[C@H](O)[C@@H]1O` here?
Answer: The Potency was “inactive”.

Question: Which Potency does the source give for `CCc1c(Br)c(Br)c(Br)c(Br)c1Br` here?
Answer: Its Potency is “inactive”.

Question: Which Potency does the source give for `COc1cccc(OC)c1O` here?
Answer: The Potency was “inactive”.

Question: With `CC(C)CCOCCC(C)C` as the compound, how does the Potency read?
Answer: Its Potency is “inactive”.

Question: Which Potency does the source give for `CO[C@H]1C=CO[C@@]2(C)Oc3c(C)c(O)c4c(O)c(cc(O)c4c3C2=O)NC(=O)/C(C)=C\C=C/[C@H](C)[C@H](O)[C@@H](C)[C@@H](O)[C@@H](C)[C@H](OC(C)=O)[C@@H]1C` here?
Answer: The Potency was “inactive”.

Question: For `c1ccc(Sc2ccccc2)cc1`, which Potency is on record?
Answer: The Potency was “inactive”.

Question: With `NC(=O)C(=O)N/N=C/c1ccc([N+](=O)[O-])o1` as the compound, how does the Potency read?
Answer: The Potency was “inactive”.

Question: With `O=C=NCc1cccc(CN=C=O)c1` as the compound, how does the activity change read?
Answer: Its activity change is -11.7% [at 15.8 µM, stronger effect = higher value].

Question: Which Potency does the source give for `CCCCCCC(C)OC(=O)COc1nc(F)c(Cl)c(N)c1Cl` (stereo not given) here?
Answer: Its Potency is “inactive”.

Question: For `CCCCCCCCCCCCN(CCO)CCO`, which Potency is on record?
Answer: Its Potency is 54.7 µM (active).

Question: For `CC(=O)Nc1ccc(O)cc1`, which Potency is on record?
Answer: Its Potency is “inactive”.

Question: Which Potency does the source give for `CCOC(=O)CC(C)O` (stereo not given) here?
Answer: The Potency was “inactive”.

Question: With `CSc1ccc2c(c1)N(CCC1CCCCN1C)c1ccccc1S2` (stereo not given) as the compound, how does the Potency read?
Answer: Its Potency is 24.4 µM (active).

Question: For `Clc1ccc(C(Cn2ccnc2)OCc2c(Cl)cccc2Cl)c(Cl)c1` (stereo not given), which Potency is on record?
Answer: Its Potency is “inactive”.

Question: For `CCOCN(C(=O)CS(=O)(=O)O)c1c(C)cccc1CC`, which Potency is on record?
Answer: The Potency was “inactive”.

Question: Which activity change does the source give for `COc1cc(C(C)C)c2c(c1)S(=O)(=O)N(COc1cc(=O)n3cccc(OCCN4CCCCC4)c3n1)C2=O` here?
Answer: Its activity change is 0.172% [at 15.8 µM, stronger effect = higher value].

Question: Which Potency does the source give for `COc1cc(C(=O)NS(=O)(=O)c2ccccc2C)ccc1Cc1cn(C)c2ccc(NC(=O)OC3CCCC3)cc12` here?
Answer: The Potency was “inactive”.

Question: For `C[Si](C)O[Si](C)C`, which Potency is on record?
Answer: The Potency was “inactive”.

Question: Which Potency does the source give for `CCOC(OCC)C(=O)c1ccccc1` here?
Answer: Its Potency is “inactive”.

Question: Which Potency does the source give for `O=C1c2c(O)ccc([N+](=O)[O-])c2C(=O)c2c([N+](=O)[O-])ccc(O)c21` here?
Answer: The Potency was “inactive”.

Question: With `O=C1NC2CCCCN2C12CCN(CCCN1c3ccccc3CCc3ccc(Cl)cc31)CC2` (stereo not given) as the compound, how does the Potency read?
Answer: The Potency was 19 µM (active).

Question: Which Potency does the source give for `CC1=CP(=O)(c2ccccc2)CC1` (stereo not given) here?
Answer: The Potency was “inactive”.

Question: Which Potency does the source give for `CCN(CC)CCOC(=O)C1(C2CCCCC2)CCCCC1` here?
Answer: The Potency was 23.9 µM (active).

Question: With `CCCCCCCCCCc1ccccc1` as the compound, how does the Potency read?
Answer: The Potency was “inactive”.

Question: With `Clc1cccnc1` as the compound, how does the Potency read?
Answer: Its Potency is “inactive”.

Question: Which Potency does the source give for `CCC(=O)OCCc1ccccc1` here?
Answer: Its Potency is “inactive”.

Question: With `CC(C)=CC1CC(C)CCO1` (stereo not given) as the compound, how does the Potency read?
Answer: Its Potency is “inactive”.

Question: For `O=C1OC(OC(=O)c2cccnc2Nc2cccc(C(F)(F)F)c2)c2ccccc21` (stereo not given), which Potency is on record?
Answer: Its Potency is “inactive”.

Question: For `CCC(C)c1ccccc1` (stereo not given), which Potency is on record?
Answer: Its Potency is “inactive”.

Question: Which Potency does the source give for `C=CC(=O)OCCC#N` here?
Answer: Its Potency is “inactive”.

Question: For `C=C(C)CCCC`, which Potency is on record?
Answer: The Potency was “inactive”.
